Data from the supplement of paper PMC11732987, “Enantioselective OTUD7B fragment discovery through chemoproteomics screening and high-throughput optimisation” (Communications Chemistry, 2025).

What was measured:
Test in all cases: log2 ratio of Biotin-Ahx-Ub-VS probe labelling (fragment/DMSO); higher = less target engagement (more negative = stronger competition), active = hit call of the paper (q ≤ 0.05, log2 ratio ≤ -1)
Conditions in all cases: compound concentration: 200 uM; treatment time: 3 h
USP34 = USP34 (UniProt Q70CQ2)
In short: (§1)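 Triplicate samples of HEK293T lysate, 495 µg each, received fragment at 200 µM or vehicle for 3 h, followed by Biotin-Ahx-Ub-VS (0.5 µM final) for 1 h. After NeutrAvidin enrichment of labelled DUBs and LysC/trypsin digestion, peptides were run by diaPASEF LC-MS/MS. The values are average log2 fragment/vehicle ratios from global-median-normalised Spectronaut label-free quantities, tested by unpaired t-test on proteins having ≥2 unique peptides.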

USP36 = target: T1, USP36 (UniProt Q9P275)
T1 sequence (whole entry): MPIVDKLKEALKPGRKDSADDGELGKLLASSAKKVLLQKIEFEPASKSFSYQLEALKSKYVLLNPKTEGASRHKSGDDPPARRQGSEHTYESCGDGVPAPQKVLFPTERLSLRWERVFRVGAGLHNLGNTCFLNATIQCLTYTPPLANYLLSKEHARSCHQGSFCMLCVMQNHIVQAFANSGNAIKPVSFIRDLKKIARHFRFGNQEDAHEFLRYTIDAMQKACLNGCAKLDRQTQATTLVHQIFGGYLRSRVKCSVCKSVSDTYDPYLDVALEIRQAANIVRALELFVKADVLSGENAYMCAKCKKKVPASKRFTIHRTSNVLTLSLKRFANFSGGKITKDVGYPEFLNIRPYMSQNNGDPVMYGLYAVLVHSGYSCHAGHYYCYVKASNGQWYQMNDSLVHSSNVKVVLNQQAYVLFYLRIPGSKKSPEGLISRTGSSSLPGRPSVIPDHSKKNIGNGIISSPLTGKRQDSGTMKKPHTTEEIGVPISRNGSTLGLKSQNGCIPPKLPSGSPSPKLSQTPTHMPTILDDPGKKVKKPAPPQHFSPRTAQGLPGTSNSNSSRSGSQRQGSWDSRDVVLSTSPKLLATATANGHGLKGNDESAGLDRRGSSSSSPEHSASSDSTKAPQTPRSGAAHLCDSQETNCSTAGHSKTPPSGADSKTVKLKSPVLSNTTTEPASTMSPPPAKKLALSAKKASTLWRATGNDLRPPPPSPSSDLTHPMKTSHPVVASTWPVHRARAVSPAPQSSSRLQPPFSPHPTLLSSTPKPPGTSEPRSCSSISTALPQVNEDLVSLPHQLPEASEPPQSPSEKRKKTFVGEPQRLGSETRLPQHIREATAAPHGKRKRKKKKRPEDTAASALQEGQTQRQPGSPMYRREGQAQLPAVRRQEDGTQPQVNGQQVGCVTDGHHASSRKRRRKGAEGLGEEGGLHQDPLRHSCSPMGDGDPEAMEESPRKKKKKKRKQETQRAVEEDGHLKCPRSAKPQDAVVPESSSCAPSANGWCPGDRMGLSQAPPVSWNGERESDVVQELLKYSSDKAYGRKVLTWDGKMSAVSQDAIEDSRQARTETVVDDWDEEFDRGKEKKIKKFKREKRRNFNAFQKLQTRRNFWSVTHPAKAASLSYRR
In short: as §1

USP38 = target: T2, USP38 (UniProt Q8NB14)
T2 sequence (whole entry): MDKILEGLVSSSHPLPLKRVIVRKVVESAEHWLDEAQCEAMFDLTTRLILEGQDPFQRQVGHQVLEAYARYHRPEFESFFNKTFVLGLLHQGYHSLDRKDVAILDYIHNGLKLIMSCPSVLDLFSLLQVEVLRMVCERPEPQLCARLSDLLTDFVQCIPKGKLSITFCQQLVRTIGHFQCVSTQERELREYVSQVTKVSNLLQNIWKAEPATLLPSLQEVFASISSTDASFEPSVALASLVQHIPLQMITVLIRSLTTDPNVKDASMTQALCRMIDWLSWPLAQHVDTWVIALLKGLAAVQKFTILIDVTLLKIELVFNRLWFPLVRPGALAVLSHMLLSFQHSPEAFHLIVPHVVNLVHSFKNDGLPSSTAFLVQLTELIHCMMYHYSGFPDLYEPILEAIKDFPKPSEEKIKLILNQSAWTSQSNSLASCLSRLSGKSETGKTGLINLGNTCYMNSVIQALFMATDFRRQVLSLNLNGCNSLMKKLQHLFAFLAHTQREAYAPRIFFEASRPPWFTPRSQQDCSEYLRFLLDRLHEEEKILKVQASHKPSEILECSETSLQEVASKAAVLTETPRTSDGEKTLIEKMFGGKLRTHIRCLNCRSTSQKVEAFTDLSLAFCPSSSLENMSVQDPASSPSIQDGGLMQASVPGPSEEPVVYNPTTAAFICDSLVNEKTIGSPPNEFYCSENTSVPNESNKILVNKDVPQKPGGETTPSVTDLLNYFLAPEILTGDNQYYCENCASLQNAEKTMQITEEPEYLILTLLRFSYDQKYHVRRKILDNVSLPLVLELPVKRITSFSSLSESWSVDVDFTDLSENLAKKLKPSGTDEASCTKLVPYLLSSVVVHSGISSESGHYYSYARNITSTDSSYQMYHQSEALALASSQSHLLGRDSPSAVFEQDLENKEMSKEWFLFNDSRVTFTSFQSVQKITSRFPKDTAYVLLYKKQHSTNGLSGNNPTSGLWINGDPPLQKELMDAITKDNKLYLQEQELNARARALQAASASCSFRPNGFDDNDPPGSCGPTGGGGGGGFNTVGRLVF
In short: as §1

USP39 = target: T3, USP39 (UniProt Q53GS9)
T3 sequence (whole entry): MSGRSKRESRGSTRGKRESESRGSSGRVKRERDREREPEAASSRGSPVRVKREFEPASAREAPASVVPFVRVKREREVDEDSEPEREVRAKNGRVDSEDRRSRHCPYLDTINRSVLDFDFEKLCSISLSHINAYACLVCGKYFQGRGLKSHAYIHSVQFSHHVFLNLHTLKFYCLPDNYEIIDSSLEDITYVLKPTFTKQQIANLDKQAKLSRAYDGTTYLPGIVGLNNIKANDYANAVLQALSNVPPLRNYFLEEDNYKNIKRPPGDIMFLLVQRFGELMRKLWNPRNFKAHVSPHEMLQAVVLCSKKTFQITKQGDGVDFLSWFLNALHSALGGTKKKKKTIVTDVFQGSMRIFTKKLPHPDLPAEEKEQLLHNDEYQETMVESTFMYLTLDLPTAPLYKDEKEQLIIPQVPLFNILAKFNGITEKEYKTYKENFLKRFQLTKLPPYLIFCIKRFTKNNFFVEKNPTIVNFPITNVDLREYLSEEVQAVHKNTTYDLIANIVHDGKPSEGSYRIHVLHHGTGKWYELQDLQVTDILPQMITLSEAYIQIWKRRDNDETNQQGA
In short: as §1

USP4 = target: T4, USP4 (UniProt Q13107)
T4 sequence (whole entry): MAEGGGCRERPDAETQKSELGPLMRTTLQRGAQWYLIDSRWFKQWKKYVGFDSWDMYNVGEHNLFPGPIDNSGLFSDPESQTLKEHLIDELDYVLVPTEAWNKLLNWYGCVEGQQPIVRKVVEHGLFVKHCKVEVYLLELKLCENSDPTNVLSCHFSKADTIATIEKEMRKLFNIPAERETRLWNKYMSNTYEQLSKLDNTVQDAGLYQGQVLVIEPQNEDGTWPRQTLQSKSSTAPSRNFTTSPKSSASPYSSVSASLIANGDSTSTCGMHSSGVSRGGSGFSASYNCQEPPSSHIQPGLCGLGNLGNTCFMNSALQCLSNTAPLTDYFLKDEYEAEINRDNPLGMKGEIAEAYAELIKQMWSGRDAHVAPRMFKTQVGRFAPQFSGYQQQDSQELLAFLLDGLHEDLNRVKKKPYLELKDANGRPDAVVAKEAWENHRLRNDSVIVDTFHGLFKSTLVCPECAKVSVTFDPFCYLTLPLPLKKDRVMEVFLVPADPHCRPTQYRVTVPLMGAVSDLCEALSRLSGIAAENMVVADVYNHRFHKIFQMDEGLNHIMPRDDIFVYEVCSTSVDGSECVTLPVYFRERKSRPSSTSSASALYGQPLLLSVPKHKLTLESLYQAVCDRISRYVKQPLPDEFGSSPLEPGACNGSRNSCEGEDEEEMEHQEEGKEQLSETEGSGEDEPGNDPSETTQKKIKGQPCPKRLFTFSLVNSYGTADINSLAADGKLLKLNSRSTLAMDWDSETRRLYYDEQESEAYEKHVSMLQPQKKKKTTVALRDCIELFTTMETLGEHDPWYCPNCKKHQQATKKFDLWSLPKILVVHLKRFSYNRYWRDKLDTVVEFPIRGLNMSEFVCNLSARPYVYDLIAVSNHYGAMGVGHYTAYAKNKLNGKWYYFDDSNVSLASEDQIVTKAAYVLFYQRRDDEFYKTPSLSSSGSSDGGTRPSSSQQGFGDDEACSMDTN
In short: as §1

Measured: log2 ratio of Biotin-Ahx-Ub-VS probe labelling

Sequence of USP34 (Q70CQ2 whole entry, the tested form may be a part): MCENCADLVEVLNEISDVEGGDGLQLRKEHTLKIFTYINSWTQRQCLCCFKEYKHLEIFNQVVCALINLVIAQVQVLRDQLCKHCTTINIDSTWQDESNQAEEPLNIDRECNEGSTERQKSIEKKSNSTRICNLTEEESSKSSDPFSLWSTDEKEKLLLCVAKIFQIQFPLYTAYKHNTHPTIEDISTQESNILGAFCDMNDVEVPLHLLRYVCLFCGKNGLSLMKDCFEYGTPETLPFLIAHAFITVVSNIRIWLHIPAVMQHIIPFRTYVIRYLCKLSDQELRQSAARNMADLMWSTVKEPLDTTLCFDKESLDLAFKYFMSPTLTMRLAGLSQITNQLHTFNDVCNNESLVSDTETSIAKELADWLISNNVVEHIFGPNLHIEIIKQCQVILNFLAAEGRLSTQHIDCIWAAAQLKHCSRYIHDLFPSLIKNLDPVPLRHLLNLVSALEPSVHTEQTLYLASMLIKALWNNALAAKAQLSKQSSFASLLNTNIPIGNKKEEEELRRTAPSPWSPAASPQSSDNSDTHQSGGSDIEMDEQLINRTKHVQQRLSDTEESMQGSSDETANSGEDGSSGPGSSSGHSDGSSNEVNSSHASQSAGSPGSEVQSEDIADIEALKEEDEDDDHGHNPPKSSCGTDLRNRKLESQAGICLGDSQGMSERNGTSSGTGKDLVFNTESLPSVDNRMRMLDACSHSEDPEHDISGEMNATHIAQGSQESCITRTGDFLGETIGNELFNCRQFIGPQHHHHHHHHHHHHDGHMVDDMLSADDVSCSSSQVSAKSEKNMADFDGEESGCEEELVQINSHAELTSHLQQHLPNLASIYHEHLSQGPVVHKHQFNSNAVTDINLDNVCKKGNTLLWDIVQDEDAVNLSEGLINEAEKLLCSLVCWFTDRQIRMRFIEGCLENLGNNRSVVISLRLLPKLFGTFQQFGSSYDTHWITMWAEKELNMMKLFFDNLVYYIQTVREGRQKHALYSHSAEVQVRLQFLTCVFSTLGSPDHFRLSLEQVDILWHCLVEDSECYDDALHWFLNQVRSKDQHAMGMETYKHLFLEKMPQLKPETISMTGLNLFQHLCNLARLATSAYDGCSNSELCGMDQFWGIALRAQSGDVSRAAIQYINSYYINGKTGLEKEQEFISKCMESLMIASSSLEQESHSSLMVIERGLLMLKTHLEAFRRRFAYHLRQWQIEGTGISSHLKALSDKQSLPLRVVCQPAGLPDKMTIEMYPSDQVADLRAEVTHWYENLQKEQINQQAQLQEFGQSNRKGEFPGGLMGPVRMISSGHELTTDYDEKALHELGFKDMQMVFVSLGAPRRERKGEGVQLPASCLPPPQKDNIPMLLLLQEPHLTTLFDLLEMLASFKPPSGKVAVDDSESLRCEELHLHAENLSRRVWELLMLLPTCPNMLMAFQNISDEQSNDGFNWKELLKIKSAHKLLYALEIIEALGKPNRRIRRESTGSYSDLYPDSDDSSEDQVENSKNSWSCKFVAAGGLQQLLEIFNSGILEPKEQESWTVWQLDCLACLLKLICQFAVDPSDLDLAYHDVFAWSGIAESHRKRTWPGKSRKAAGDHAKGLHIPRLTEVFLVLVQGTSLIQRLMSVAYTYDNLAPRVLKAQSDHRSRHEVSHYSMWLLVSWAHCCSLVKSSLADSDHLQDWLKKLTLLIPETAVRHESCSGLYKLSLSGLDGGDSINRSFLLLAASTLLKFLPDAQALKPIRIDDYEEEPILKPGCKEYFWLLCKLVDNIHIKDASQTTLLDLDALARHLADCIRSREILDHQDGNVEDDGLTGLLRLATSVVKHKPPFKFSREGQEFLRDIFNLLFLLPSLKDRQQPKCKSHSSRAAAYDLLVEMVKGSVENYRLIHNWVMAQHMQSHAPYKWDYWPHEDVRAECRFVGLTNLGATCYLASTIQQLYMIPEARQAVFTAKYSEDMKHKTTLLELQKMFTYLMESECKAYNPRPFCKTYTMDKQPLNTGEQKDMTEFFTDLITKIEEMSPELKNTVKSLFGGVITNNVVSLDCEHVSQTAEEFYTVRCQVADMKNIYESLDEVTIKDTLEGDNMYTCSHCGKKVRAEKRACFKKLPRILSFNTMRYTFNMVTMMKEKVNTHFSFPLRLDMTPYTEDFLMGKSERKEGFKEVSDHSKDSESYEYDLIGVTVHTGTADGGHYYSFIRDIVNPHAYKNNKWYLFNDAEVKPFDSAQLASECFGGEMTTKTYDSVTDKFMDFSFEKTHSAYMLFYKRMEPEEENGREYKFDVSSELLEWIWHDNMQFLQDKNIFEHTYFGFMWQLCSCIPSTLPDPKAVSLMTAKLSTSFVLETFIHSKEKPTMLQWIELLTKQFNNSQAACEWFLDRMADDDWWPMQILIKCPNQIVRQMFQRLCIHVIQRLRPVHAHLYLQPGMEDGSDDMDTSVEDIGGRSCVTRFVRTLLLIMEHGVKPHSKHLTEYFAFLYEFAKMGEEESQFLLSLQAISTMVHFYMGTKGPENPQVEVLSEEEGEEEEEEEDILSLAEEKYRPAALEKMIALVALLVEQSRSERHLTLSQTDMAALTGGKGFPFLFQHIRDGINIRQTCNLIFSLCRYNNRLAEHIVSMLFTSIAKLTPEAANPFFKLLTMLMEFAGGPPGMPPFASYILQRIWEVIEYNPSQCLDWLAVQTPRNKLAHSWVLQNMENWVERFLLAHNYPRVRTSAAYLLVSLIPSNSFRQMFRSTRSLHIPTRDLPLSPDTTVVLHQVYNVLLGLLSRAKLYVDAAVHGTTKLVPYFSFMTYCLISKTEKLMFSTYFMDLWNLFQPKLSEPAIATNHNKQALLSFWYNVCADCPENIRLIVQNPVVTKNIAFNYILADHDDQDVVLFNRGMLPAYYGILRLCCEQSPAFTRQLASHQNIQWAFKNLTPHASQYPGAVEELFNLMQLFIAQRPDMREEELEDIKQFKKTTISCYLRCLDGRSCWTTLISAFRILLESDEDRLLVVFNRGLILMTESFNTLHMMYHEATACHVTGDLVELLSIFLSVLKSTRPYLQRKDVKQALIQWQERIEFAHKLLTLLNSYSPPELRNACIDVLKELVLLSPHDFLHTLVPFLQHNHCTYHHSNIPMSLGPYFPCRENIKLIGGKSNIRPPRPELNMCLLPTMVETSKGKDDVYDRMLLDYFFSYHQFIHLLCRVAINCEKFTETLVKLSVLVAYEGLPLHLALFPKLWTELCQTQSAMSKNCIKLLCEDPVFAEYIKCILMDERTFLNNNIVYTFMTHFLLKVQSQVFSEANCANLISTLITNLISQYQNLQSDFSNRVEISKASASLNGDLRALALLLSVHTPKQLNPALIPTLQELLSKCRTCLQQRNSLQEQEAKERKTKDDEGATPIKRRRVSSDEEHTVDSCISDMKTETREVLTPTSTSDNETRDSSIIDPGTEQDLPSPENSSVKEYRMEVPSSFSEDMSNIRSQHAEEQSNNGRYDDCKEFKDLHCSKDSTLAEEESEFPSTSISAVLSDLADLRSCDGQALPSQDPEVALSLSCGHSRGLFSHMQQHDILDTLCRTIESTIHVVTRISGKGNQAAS

O=C(CCl)N(C1=CCCCC1)C1CC1
inactive: USP34 -0.0141 | USP36 -0.116 | USP38 -0.172 | USP39 -0.177 | USP4 0.0249
